Screens as filed in PubChem.
Shown are actives, neighbours in structure and some others; about 4% of the full set was active somewhere.
Shn3 3UTR inh – reduction of Shn3 3'UTR firefly luciferase signal, primary screen, Schnurri-3 inhibitor project, cell-based, Clone20 osteoblasts, set 2; actives 0.52% (n = 360,000); inhibition, % at 12.5 µM; Clone20 osteoblast Shn3 3'UTR firefly luciferase, 24 h;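 active = mean inhibition of at least 75% with every replicate also reaching 75%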;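 note: 0% = median of neutral control wells and 100% = pilot-screen positive control compound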
Mdm2-MdmX inh – inhibitors of human Mdm2-MdmX association, primary screen, cell-based, luminescence, split luciferase, SaOS-2, uHTS; Protein Mdm4 (Homo sapiens) + E3 ubiquitin-protein ligase Mdm2 (Homo sapiens), …; SaOS-2 split-luciferase Mdm2/MdmX complementation; inhibition, % at 8 µM; actives 3% (n = 330,000);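 active = inhibition of at least 50% at 8 µM in the primary screen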
PAX8 reporter – inhibitors of PAX8-driven TPO luciferase reporter, primary screen, RMG-I cells, single concentration; SteadyGlo, 24 h; inhibition, % at 12.6 µM; actives 1.2% (n = 360,000); AID 652154, 2013;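 active = mean replicate inhibition at least 60% with every replicate also reaching 60%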;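 note: luciferase light reporting Pax8 driven TPO promoter activity; plate controls were median of neutral control wells for no effect and mitoxantrone controls for full effect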
Beta cell apopt – inhibitors of cytokine-induced beta cell apoptosis, primary screen, luminescence; protection from apoptosis, % (test concentration not listed); AID 435005, 2010; INS-1E cytokine-induced death, ATP luminescence, 48 h; percent of positive-control rescue, neutral wells zero; actives 0.8% (n = 300,000);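 active = Every replicate reaches about 75%, or at least half do and their mean reaches it too, limit read from the data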;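 note: 0% = cytokine-treated negative control wells and 100% = positive control rescue; higher means more ATP so stronger rescue from cytokine killing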
CSC inhib – cancer stem cell viability inhibitors, primary screen, luminescence; AID 2717, 2010; cancer stem cell-like cells viability; actives 1.1% (n = 300,000); inhibition, % at 7.5 µM; in the data active = inhibition above about 75%; tested in HMLE shEcad cells
Gli-Sufu block – Gli-Sufu pathway antagonists, primary screen, luciferase luminescence, Sufu-KO-LIGHT cells, uHTS. Sufu-KO-LIGHT fibroblasts, Gli luciferase reporter luminescence. inhibition, % at 5 µM. actives 0.74% (n = 340,000);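 active = inhibition above about 55%, limit read from the data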;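 note: 0% = DMSO-treated cells and 100% = wells with medium but no cells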
Mdm2-MdmX conf – Mdm2-MdmX complex disruptors, retested hits, confirmation, luminescence, single concentration. inhibition, % at 8 µM. Mdm2-MdmX binding, luminescent assay. shares compounds with Mdm2-MdmX inh. actives 55% (n = 10,000); in the data active = inhibition above about 40%
Full FLuc ctr – full-length luciferase signal inhibition, confirmation, counter-screen for Mdm2/MdmX interaction inhibitor project, cell-based, single concentration, SaOS-2 | AID 504607, 2011 | shares compounds with Mdm2-MdmX inh | SaOS-2 full-length luciferase counterscreen, luminescence | inhibition, % at 8 µM | actives 77% (n = 6,200);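 active = mean inhibition at 8 µM reaching about 37%, which flags the compound as non-specific, limit read from the data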;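 note: p53-null SaOS-2 cells with luciferase driven by a doxycycline-inducible promoter; compound on cells about two nights before reading with doxycycline added after day one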
* = called active by the depositor; / = no result shown.

SMILES	Shn3 3UTR inh	Mdm2-MdmX inh	PAX8 reporter	Beta cell apopt	CSC inhib	Gli-Sufu block	Mdm2-MdmX conf	others
O=C(CCS(=O)(=O)c1ccc(Cl)cc1)Nc1nc(-c2ccncc2)cs1	34.6	96.6*	96.2*	-22.3	9.0	2.5	55.5*	Full FLuc ctr=25.6
CCOC(=O)C1=C(CC)Nc2ccccc2N=C1NC(=O)Nc1ccc(Cl)c(Cl)c1	22.9	94.1*	62.1*	62.8	-3.3	-1.9	80.4*	Full FLuc ctr=39.2*
COc1ccc(CN(C)C[C@H]2OCCCC[C@H](C)Oc3ccc(NC(=O)Nc4cccc5ccccc45)cc3C(=O)N([C@@H](C)CO)C[C@@H]2C)cc1	/	/	29.9	/	/	/	/
N#C[C@@H]1[C@@H](c2ccc(C3=CCCC3)cc2)[C@@H](CO)N1C(=O)NC1CCCC1	/	/	-5.3	/	/	/	/
O=C(/C=C/c1cccc([N+](=O)[O-])c1)c1cccs1	9.6	73.6*	-40.5	0.5	36.7	-11.8	57.4*	Full FLuc ctr=73.8*
CC(=O)c1c(C(C)=O)c(C)n(Cc2ccccc2)c1C	20.9	-0.5	/	-4.0	-12.2	0.7	/
Cc1cc(/C=N/n2cnnc2)c(C)n1-c1ccc2c(c1)OCO2	-0.9	-13.4	/	/	-6.4	1.0	/
COC(=O)c1cn(NC(=O)c2cc([N+](=O)[O-])ccc2F)c(=O)c2ccccc12	93.6*	83.1*	42.4	-21.2	42.0	23.6	75.9*	Full FLuc ctr=53.7*
Oc1ccc(/C=N/Nc2nc(-c3ccc(Cl)cc3)cc(C(F)(F)F)n2)cc1	-12.6	57.0*	5.9	-3.5	85.4*	2.5	21.7
Cc1c(CCC(C)C)c(=O)n2c([nH]c3ccccc32)c1C#N	38.9	72.6*	/	53.5	37.5	8.7	53.1*	Full FLuc ctr=44.8*
O=C(Nc1ccc2oc(=O)ccc2c1)c1ccc(-c2cccc([N+](=O)[O-])c2)o1	12.9	40.7	57.5	9.4	20.1	11.7	/
CC(=O)N(C)C[C@@H]1Oc2cc(-c3cccc(F)c3)ccc2S(=O)(=O)N([C@@H](C)CO)C[C@H]1C	/	/	-7.9	/	/	/	/
CC(C)NC(=O)Nc1ccc2c(c1)CC(=O)N([C@@H](C)CO)C[C@@H](C)[C@@H](CN(C)S(=O)(=O)c1cn(C)cn1)O2	/	/	-10.8	/	/	/	/
O=C(c1ccc(Br)cc1)C(CN1CCOCC1)c1ccccc1 (stereo unspecified)	96.2*	91.0*	39.4	4.8	68.3	9.0	56.1*	Full FLuc ctr=24.6
COc1cc(C2C(C#N)=C(N)N(Nc3ccccc3)C3=C2C(=O)CC(C)(C)C3)ccc1OCc1cccc(F)c1 (stereo unspecified)	23.8	61.5*	/	-2.7	11.2	11.0	18.6
C[C@@H]1CN([C@@H](C)CO)C(=O)c2cccc(NC(=O)CCCCCC(=O)Nc3ccccc3N)c2O[C@H]1CN(C)Cc1ccc(Cl)c(Cl)c1	/	/	52.3	/	/	/	/
Cc1cc(NC(=O)CC2CCCC2)n(-c2nc3ccccc3[nH]2)n1	7.6	56.6*	/	20.7	31.2	7.4	11.1
COc1ccccc1N1CCN(C(=O)C2CCN(S(=O)(=O)c3ccc4c(c3)CC(C)N4C(=O)C3CC3)CC2)CC1 (stereo unspecified)	25.1	39.3	27.5	5.5	2.5	11.3	/
CCOC(=O)Nc1ccc2c(c1)N(C(=O)N1CCN(C)CC1)c1ccccc1S2	-11.0	22.5	/	1.5	5.3	-4.1	/
C[C@H](CO)N1C[C@H](C)[C@H](CN(C)CC2CCOCC2)Oc2ncc(-c3cccc(F)c3)cc2C1=O	/	/	6.8	/	/	/	/
CCC(=O)N[C@H]1C=C[C@@H](CC(=O)OC)O[C@@H]1CO	/	/	-11.8	/	/	/	/
COc1cccc(N=Nc2ccc(O)c3ncccc23)c1	80.4	81.9*	48.3	104.3*	123.3*	67.7*	92.0*	Full FLuc ctr=20.6
